Drawing on PubChem BioAssay (EPA / NIEHS), this text covers outcome and AC50 for 40 compounds.

Calls of active or inactive are those of the source. Rule for the calls: active = hit-call score of the fitted dose curve at least 0.9, where 1 is the maximum; inactive = score below 0.9.

Heat shock factor protein 1 (Homo sapiens), sequence (Q00613 whole entry, looked up): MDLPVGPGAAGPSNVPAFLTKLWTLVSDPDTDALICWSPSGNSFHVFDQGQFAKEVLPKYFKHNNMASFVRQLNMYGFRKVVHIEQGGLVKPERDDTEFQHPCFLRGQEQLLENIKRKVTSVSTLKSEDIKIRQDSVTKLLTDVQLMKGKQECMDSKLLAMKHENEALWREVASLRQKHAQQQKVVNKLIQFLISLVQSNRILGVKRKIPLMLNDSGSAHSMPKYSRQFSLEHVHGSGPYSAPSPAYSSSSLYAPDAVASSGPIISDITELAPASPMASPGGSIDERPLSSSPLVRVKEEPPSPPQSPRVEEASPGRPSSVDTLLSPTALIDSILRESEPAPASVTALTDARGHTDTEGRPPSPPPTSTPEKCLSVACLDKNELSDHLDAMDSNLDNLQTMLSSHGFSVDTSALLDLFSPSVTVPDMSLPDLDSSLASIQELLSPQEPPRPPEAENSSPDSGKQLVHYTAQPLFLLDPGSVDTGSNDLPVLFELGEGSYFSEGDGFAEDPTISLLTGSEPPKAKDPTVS

The target of this test is Heat shock factor protein 1 (Homo sapiens) (UniProt Q00613). Nature of the test: ATG_HSE_CIS: Attagene CIS-FACTORIAL HepG2 Assay for human Heat Shock Transcription Factor 1 (HSE) (AID 2282953). The settings on record: HepG2 HSE cis-reporter, Attagene RNA transcription; actives raise or lower the signal. The protocol:
ATG_CIS is a cell-based, multiplexed-readout assay that uses HepG2, a human liver cell line, with measurements taken at 24 hours after chemical dosing in a 24-well plate.ATG_HSE_CIS is one of 52 assay component(s) measured or calculated from the ATG_CIS assay. It is designed to make measurements of mRNA induction, a form of inducible reporter, as detected with fluorescence intensity signals by Reverse transcription polymerase chain reaction (RT-PCR) and Capillary electrophoresis technology.Data from the assay component ATG_HSE_CIS was analyzed into 1 assay endpoint. This assay endpoint, ATG_HSE_CIS, was analyzed with bidirectional fitting relative to DMSO as the negative control and baseline of activity. Using a type of inducible reporter, measures of mRNA for gain or loss-of-signal activity can be used to understand the reporter gene at the transcription factor-level as they relate to the gene HSF1. Furthermore, this assay endpoint can be referred to as a primary readout, because this assay has produced multiple assay endpoints where this one serves a reporter gene function. To generalize the intended target to other relatable targets, this assay endpoint is annotated to the dna binding intended target family, where the subfamily is heat shock protein.
Human liver HepG2 cells are transiently transfected with multiple reporter transcription units (MRTUs) in 6-well plates using FuGene 6 reagent (Roche; 3 ml FuGene/1 mg DNA). The MRTU constructs are regulated by a cis-regulating element (promoter). […] A major difference between the CIS and TRANS system is that in CIS activities of endogenous TFs are measured, whereas the TRANS assay evaluates changes in activities of exogenous, chimeric NR-Gal4 proteins. […] At the end of 24 hour incubation, total RNA was isolated using TriZol reagent (Invitrogen). The isolated RNA is then reverse-transcribed using oligo(dT) primer and Mo-MLV reverse transcriptase (Invitrogen) with DNAse I (Ambion) treatment for 30 min. The one-tenth of the produced cDNA was amplified by PCR using Taq DNA polymerase (Invitrogen) and two reporter sequence-specific primers. The PCR products were fluorescently labeled by primer extension with 6-arboxyfluorescein (6-FAM) 5'-labeled reporter sequence-specific primer (2 min at 95 C, 20 s at 68 C and 10 min at 72 C) and these products were digested with 5U of HpaI (New England Biolabs) for 2h at 37 C. The fragments were purified using Qiaquick PCR columns (Qiagen), analyzed on an ABI 3130xL genetic analyzer (Applied Biosystems) with peak positions identified by using a set of X-rhodamine (ROX)-labeled MapMarker1000 molecular weight standards (BioVentures). The raw capillary electrophoresis data was processed using Attagraph software (Attagene).
For the compound `NC(=O)C(F)(F)C(F)(F)C(F)(F)C(F)(F)C(N)=O`, the outcome was inactive. Turning to `O=C(O)CCC(F)(F)C(F)(F)C(F)(F)C(F)(F)C(F)(F)C(F)(F)C(F)(F)F`, the compound was classed as inactive. For `CC1=CCC(=O)O1`, the compound was classed as inactive.

With `O=C(F)C1(F)C(F)(F)C(F)(F)C(F)(F)C(F)(F)C1(F)F`, the compound was classed as inactive.

For `NC(O)(C(F)(F)F)C(F)(F)F`, the compound was called inactive. Still for that read-out and setting: with `CNS(=O)(=O)C(F)(F)C(F)(F)C(F)(F)C(F)(F)C(F)(F)C(F)(F)C(F)(F)C(F)(F)F` the entry was “inactive”. For `CCCCC(CC)COC(=O)c1ccc(N(C)C)cc1` (stereo not given), the result was inactive. By AC50 is commonly meant the midpoint of the concentration-response curve, whichever way the signal moves. In the case of `O=C(O)C(F)(F)OC(F)(F)C(F)(F)OC(F)(F)C(F)(F)OC(F)(F)F`, the AC50 was 104 µM (active). For `OCC1CCCO1` (stereo not given), the compound was classed as inactive. Turning to `COCCOCCC[Si](C)(O[Si](C)(C)C)O[Si](C)(C)C`, the AC50 was 20.3 µM (active). In the case of `O=c1[nH]cccc1O`, the compound was called inactive. As to `CC(C)=CCCC(C)O` (stereo not given), the call was inactive. Regarding `C=CC(=O)OCC(F)(F)C(F)(F)C(F)(F)COC(=O)C=C`, the result was inactive. On to `O=C=NCc1cccc(CN=C=O)c1`, for which the call was inactive. On the same count and under the same terms, then `O=C(O)C(F)(F)C(F)(F)C(F)(F)OC(F)(F)F`, with “inactive”.

As to `C=C(C)C(=O)OCC(F)(F)C(F)(F)C(F)(F)C(F)F`, the outcome was inactive. Regarding `FC(F)(F)C(F)(F)C(F)(F)CC1CO1` (stereo not given), the result was inactive. Regarding `COC(=O)c1ccc(C=O)cc1`, the compound was called inactive. Regarding `Oc1ccc2c(c1)CCC2`, the compound was called inactive. Same read-out and setting: with `N#CCCOCCC#N` the entry was “inactive”; with `CCN(CC)c1ccc(C=O)cc1`, “inactive”; with `CCOC(=O)C1CC(=O)C(=C(O)C2CC2)C(=O)C1` (stereo not given), “inactive”.

Consider `Cc1ccc(O)c(-n2nc3ccccc3n2)c1`, for which the compound was called inactive. On to `NC(=O)C(F)(F)C(F)(F)C(F)(F)C(F)(F)C(F)(F)C(F)(F)C(F)(F)F`, for which the outcome was inactive. Regarding `O=S(=O)(Cl)C(F)(F)C(F)(F)C(F)(F)C(F)(F)C(F)(F)C(F)(F)C(F)(F)C(F)(F)F`, the result was inactive. As to `CCCCCCCCCCCCCCCCC`, the compound was classed as inactive. On to `CC(O)C#CC(C)O` (stereo not given), for which the AC50 is 78.2 µM (active).

On to `OCCCC(F)(F)C(F)(F)C(F)(F)C(F)(F)C(F)(F)C(F)(F)C(F)(F)C(F)(F)F`, for which the compound was classed as inactive. Turning to `CC(C)(C)c1cc(Cc2cc(C(C)(C)C)c(O)c(C(C)(C)C)c2)cc(C(C)(C)C)c1O`, the outcome was inactive. Take `O=c1cccc[nH]1`: the outcome was inactive.

In the case of `FC(F)(F)C(F)(F)C(F)(F)C(F)(F)C(F)(F)C(F)(F)CC[Si](Cl)(Cl)Cl`, the result was inactive.

`NCC(F)(F)C(F)(F)C(F)(F)C(F)(F)C(F)(F)C(F)(F)F`: the result was inactive. `O=C(Cl)C(F)(F)C(F)(F)C(F)(F)C(F)(F)C(F)(F)C(F)(F)F`: the compound was classed as inactive. Same read-out and setting: then `COC(F)(C(F)F)C(F)(F)F` (stereo not given), with “inactive”; and `CC(C)CCCC(C)CCO` (stereo not given), with “inactive”.

For the compound `CCOC(=O)CCC(C)=O`, the outcome was inactive. For `CCCCCCCC/C=C\CCCCCCCC(=O)OCC(O)CO` (stereo not given), the compound was classed as inactive. Regarding `CC1=CCC2C(=O)OC(=O)C2C1` (stereo not given), the outcome was inactive. Still for that read-out and setting: then `CC1=CC2C3C=CC(C3)C2C1C` (stereo not given), with “inactive”. In the case of `O=C(O)C(F)(F)C(F)(F)C(F)(F)C(=O)O`, the result was inactive.
